Source: PubChem BioAssay (NCI)
This is part of a sample that, as a whole, favours compounds with a hit. Of some 83,000 tested, about 20% had one in any assay.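 Single-dose data. Exposure time 48 hours. Values below 10 considered active.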 Values without a mark were called inactive. Calls of active or inactive are those of the source.

tested on: HL-60(TB) leukemia; experiment: NCI-60 one-dose screen, 48 h (100 = growth as untreated, 0 = no growth, -100 = all killed); settings: 10 µM unless noted

Row | Compound | growth
1 | CO[C@H]1C[C@@H]2CC[C@@H](C)[C@@](O)(O2)C(=O)C(=O)N2CCCC[C@H]2C(=O)O[C@H]([C@H](C)C[C@@H]2CC[C@@H](O)[C@H](OC)C2)CC(=O)[C@H](C)/C=C(\C)[C@@H](O)[C@@H](OC)C(=O)[C@H](C)C[C@H](C)\C=C/C=C/C=C/1C | 16.5%
2 | CC1(C)CC[C@]23CC[C@]4(C)[C@H](CC[C@@H]5[C@@]6(C)C/C(=C/c7cccnc7)C(=O)C(C)(C)[C@@H]6CC[C@]54C)[C@H]2[C@H]1OC3=O | -0.84% [100 µM] (active)
3 | CC(=O)Oc1cccc(S(=O)(=O)n2cc(C(=O)C(=O)Nc3ccncc3)c3ccccc32)c1 | 56.1%
4 | CSc1nc(NCCO)c(C#N)c(-c2cccc([N+](=O)[O-])c2)n1 | 104%
5 | COc1ccc(C(=O)COc2cccc(/C=C3\Oc4ccc5ccccc5c4C3=O)c2)cc1 | 90.7%
6 | C1CNC(C2=NCCN2)=N1 | 109%
7 | O=[N+]([O-])c1cc[n+]([O-])cc1 | 36.1%
8 | Clc1ccc(/C=C/c2ccccn2)cc1 | 99.4%
9 | CC1(O)COCCCCOc2c(CN)cccc2NC(=O)c2nc(cnc2N)-c2ccc(cc2)S(=O)(=O)C(C)(C)C1 (stereo unspecified) | -54.7% (active)
10 | CC(C)C(C)C(N)C(=O)O (stereo unspecified) | 97.9%
11 | COc1ccc(CN2CCc3c(Cl)nc(N)nc3C2=O)c(OC)c1 | 12.3% [100 µM]
12 | C=CCOC(=O)C1=C(C)NC(=O)NC1c1c(Cl)n(C)c2ccccc12 (stereo unspecified) | 109%
13 | Cn1c(=O)c2c(nc(NC3=NS(=O)(=O)c4ccccc43)n2Cc2ccccc2)n(C)c1=O | 112%
14 | COc1ccc(/C=C2\CCCC3=C2NC(N)=NC3c2ccc(OC)c(OC)c2)cc1OC (stereo unspecified) | 42.4%
15 | Cc1c(C(=O)N[C@H](CO)Cc2ccccc2)[nH]c2ccc(Cl)cc2c1=O | 99.7%
16 | COc1ccc(-c2nn(-c3ccc(NC(=O)Nc4ccc(Cl)c(C(F)(F)F)c4)cc3)cc2-c2ccncc2)cc1Cl | -11.9% (active)
17 | CSc1[nH]c2ncnc(N)c2c1C#N | 112%
18 | COC(=O)C1(C(=O)OC)C2C(=O)C3C(C21)C3(C(=O)OC(C)(C)C)C(=O)OC(C)(C)C (stereo unspecified) | 96.6%

Row | Compound | growth
19 | Cn1ncc2ccc(-c3nc(-c4ccccc4)[nH]c3-c3n[nH]c(=O)n3C3CC3)cc21 | 84.7%
20 | COc1cc(-c2nn(-c3ccc(C)cc3)cc2C(=O)O)ccc1O | 82.2%
21 | COc1ccc(-c2cc(/C=C/C(=O)c3ccc(N)cc3)[nH]n2)cc1OC | 20.1%
22 | C/C(=N/N=C(N)N)c1ccc(N)cc1 | 60.1%
23 | C=C1C(=O)O[C@H]2[C@H]1CC/C(Cn1cc(CNC(=O)/C=C/c3c[nH]c4ccccc34)nn1)=C\CC[C@@]1(C)O[C@@H]21 | 29.9%
24 | Cc1cc(Nc2ccc(OCc3ccccc3)cc2)nc2cc(O)ccc12 | -44.4% (active)
25 | NCCNc1nc(Nc2ccc(-c3nc4ccccc4[nH]3)cc2)c2cn[nH]c2n1 | 91.9%
26 | COc1cc2nc(-c3ccc(Cl)cc3)cc(OCCCN3CCCC3)c2cc1OC | 32.4%
27 | NCC(=O)NC(CC(=O)O)C(=O)O (stereo unspecified) | 90.7%
28 | COc1cccc(-c2nc3occn3c2-c2ccnc(NCCNS(=O)(=O)c3ccc(C(F)(F)F)cc3)n2)c1 | 116%
29 | O=C1/C(=N\c2cc(=O)[nH]n2S(=O)(=O)c2ccccc2)Nc2ccccc21 | 102%
30 | COc1cc(/C=C/C(=O)/C=C(O)/C=C/c2ccc(OC(=O)C34CC5CC(CC(C5)C3)C4)c(OC)c2)ccc1OC(=O)C12CC3CC(CC(C3)C1)C2 | 104%
31 | Cc1c(C(=O)C(SC(=S)N2CCOCC2)SC(=S)N2CCOCC2)nnn1-c1ccc([N+](=O)[O-])cc1 | 91.3%
32 | NC(N)=Nc1ccc(/C=C2\C=Cc3ccccc32)cc1 | 61.6%
33 | Cn1cc(-c2csc(-c3cn(CCN)c4ccccc34)n2)c2cccnc21 | 26.5%
34 | O=C1Cc2c(sc3c(F)cccc23)C(c2ccccc2[N+](=O)[O-])N1 (stereo unspecified) | 116%
35 | CCOC(=O)c1c(-c2ccc(OC)cc2)c(C#N)c2c(C#N)c(N)nn2c1N | -40.4% (active)
36 | Cc1nc2sc(C(=O)Nc3cccc(Br)c3)c(N)c2cc1C(O)c1ccccc1 (stereo unspecified) | -27.4% (active)
